According to PubChem BioAssay:
Values joined by “and” are separate entries in the source; they are usually repeats but may differ in a detail not shown here. Identical values can stand only once. Results filed as inconclusive are left out. For some of these results: Entries with a potency or affinity are not part of this list. Active and inactive are the calls of the source. Unless noted, no rule for the calls is given here.

Key:
[1] = blockers of polyQ-driven CASP3 activation – cell-based (AID 1583); conditions: polyglutamine-induced caspase-3 activation, cell assay; stronger effect = higher value;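 tested at 10 µM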
[2] = yeast 75Q aggregation reduction – 75Q-TubU reporter (AID 1593); conditions: Yeast 75Q polyglutamine aggregation reporter
[3] = restoration of touch response, mutant HTT neurons – whole organism, C. elegans mechanosensory neurons, N-terminal huntingtin (AID 1599); conditions: C. elegans polyQ-huntingtin mechanosensory neurons, stronger effect = higher value
[4] = blockers of cytochrome c efflux from mitochondria – biochemical, purified mitochondria (AID 1603); conditions: stronger effect = lower value;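 also: mouse liver mitochondria challenged with calcium chloride; signal normalized to the plate average as 100%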
[5] = polyglutamine aggregate formation blockers (AID 1604); conditions: polyglutamine-induced protein aggregation inhibition assay; stronger effect = higher value; tested at 2.5 µM
[6] = glutamate transport activators, MN-1 cells, MN-1 cell line (AID 1612); conditions: MN-1 motor neuron cells, stronger effect = higher value;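 also: tested at 1 µM final; 0% = mean of DMSO vehicle wells on each plate; positive means more glutamate uptake than control and negative means less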
[7] = GFP-Q80 aggregate reduction, neuronal-like cells, cell-based, NGF-treated PC12, GFPQ80 (AID 1614); conditions: PC12 NGF-treated GFP-polyQ80 inclusion reduction;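 also: lower means fewer inclusions and 0 means no inclusions at all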
[8] = 75Q-TubH aggregate inhibition, S. cerevisiae, yeast (AID 1616); conditions: S. cerevisiae 75Q-TubH polyglutamine aggregation suppression; stronger effect = higher value
[9] = compounds altering circadian rhythm period length – cell-based, LOPAC library, luminescence reporter (AID 2774); conditions: circadian reporter cells, at 7 µM, actives lie on both sides;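 also: values are relative to mean of DMSO wells on each plate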
[10] = compounds altering viability of human ES cells (AID 493140); conditions: human embryonic stem cell survival screen; stronger effect = higher value;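 also: cells exposed to compounds for four days before counting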
[11] = biological target: ATP-dependent translocase ABCB1 (Homo sapiens) (UniProt P08183); assay: P-glycoprotein substrate transport blockade – cell-based (AID 377; in the data active = fluorescence slope change above about 50%); conditions: MDR1-expressing cells, fluorescent substrate accumulation slope; stronger effect = higher value; concentration not given here
ATP-dependent translocase ABCB1 (Homo sapiens), sequence (P08183 whole entry, looked up): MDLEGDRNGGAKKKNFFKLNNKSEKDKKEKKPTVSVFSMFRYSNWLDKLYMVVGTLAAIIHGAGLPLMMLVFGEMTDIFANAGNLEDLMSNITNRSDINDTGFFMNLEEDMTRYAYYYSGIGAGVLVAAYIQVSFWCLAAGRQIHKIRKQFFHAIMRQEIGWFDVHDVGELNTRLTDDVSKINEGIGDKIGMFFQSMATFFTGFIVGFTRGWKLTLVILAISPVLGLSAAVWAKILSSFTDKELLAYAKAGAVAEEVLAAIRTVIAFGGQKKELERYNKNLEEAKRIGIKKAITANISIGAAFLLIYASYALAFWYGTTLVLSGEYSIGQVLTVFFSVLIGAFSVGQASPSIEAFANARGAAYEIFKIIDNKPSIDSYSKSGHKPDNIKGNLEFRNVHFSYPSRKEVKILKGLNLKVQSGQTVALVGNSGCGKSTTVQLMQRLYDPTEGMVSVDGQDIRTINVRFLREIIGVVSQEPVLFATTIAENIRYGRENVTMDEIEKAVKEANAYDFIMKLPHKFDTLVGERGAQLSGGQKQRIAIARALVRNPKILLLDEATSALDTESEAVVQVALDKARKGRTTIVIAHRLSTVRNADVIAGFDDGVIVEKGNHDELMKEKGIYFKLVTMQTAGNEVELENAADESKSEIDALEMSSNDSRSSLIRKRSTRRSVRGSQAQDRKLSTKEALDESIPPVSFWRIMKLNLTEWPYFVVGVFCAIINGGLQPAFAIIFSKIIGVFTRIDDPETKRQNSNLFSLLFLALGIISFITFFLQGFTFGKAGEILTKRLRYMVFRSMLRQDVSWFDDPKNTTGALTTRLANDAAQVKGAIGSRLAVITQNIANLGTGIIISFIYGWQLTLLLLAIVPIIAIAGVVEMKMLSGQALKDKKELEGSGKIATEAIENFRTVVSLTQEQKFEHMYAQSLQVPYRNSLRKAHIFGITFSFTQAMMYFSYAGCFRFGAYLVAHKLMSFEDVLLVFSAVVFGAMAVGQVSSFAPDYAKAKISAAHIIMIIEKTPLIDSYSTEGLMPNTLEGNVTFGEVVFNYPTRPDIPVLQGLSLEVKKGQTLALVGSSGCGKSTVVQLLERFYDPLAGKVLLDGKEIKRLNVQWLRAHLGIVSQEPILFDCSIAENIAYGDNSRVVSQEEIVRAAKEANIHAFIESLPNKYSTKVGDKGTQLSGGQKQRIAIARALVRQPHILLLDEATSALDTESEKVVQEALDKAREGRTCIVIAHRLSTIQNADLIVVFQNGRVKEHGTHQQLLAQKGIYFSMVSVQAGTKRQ

SMILES	inhibition [1]	score [2]	rescue above control [3]	cytochrome c release ratio [4]	inhibition of aggregation [5]	glutamate uptake change [6]	inclusion score [7]	aggregation suppression score [8]	period change [9]	survival [10]	fluorescence slope change [11]
NCCCC(=O)O	15.3%	1.12	-4.87	0.87	18.5%	-3.42%	2	0.665	0.105 h (inactive)		
O=C(O)c1cc(=O)c2ccccc2o1	6.16%	1.58	-0.59	0.94	87.2%	2.44%	2	1.45			
CCCCCC(C)N (stereo unspecified)	-8.68%	1.2	1.21	1.02	-9.09%	3.71%	2	0.962			
NC[C@H](O)c1ccc(O)c(O)c1	10.9%	1.61	-5.19	1.03	44.7%	21.3%	2	1.39	0.04 h (inactive)		
CCOC(N)=O	-5.88%	1.23	-10	0.98	58.9%	-13.5%	2	1.21			
O=C1c2cccc(O)c2C(=O)c2c(O)cccc21	-36.4%	-0.3	-2	1.21	58.9%	-10.8%	2	0.219			
NC(=O)c1ncn([C@@H]2O[C@H](CO)[C@@H](O)[C@H]2O)n1	21%	1.56	-2.31	1.02	21.6%	14.1%	1.5	1.25	0.065 h (inactive)		
COc1ccc(C2C(=O)c3ccccc3C2=O)cc1	2.6%	0.47	-9.34	1.11	79.6%	-8.78%	2	0.401			
CC(=O)Nc1ccccc1	14.3% and 16.3%	1.29 and 1.35	-5.57 and 2.9	1.36 and 1.09	42.4% and 85.9%	3.38% and -12.1%	2	1.6 and 1.51			
Cn1c(=O)c2c(ncn2C)n(C)c1=O	5.72%	1.32	4.29	1.5	74.9%	-3.95%	2	1.18	0.03 h (inactive)		
O=c1cc[nH]c(=S)[nH]1	2.52%	1.24	1.48	1.09	41.5%	7.71%	2	1.48			
NC(=O)NO	-0.33%	1.4	-1.6	0.82	85.9%	1.4%	2	1.3	-0.055 h (inactive)		
NC(=O)c1ccccc1O	-13.1%	1.55	9.08	0.7	78.1%	8.07%	2	1.02			
CCC(=O)c1c(O)cc(O)cc1O	6.37%	0.94	-3.67	1.29	38.9%	-10.7%	2	1.29			
Nc1c2c(nc3ccccc13)CCCC2O (stereo unspecified)	19.1%	1.04	-4.39	0.96	59.1%	6.03%	2	0.587	0.15 h (inactive)		
Cc1c(C(N)=O)cc([N+](=O)[O-])cc1[N+](=O)[O-]	-1.96%	1.25	5.37	1.17	82.7%	-10.4%	2	0.968			
NC(=O)c1ccc([N+](=O)[O-])cc1Cl	5.22%	1.24	31.2	1.06	82.5%	19.4%	2	1.31			
CC(=O)N[C@@H](CS)C(=O)O	-21.7%	1.46	-1.36	1.05	79.6%	-3.8%	2	1.2	0.1 h (inactive)		
Nc1ccc(C(=O)O)c(O)c1	-17.6%	1.08	7.16	1.48	88.8%	2.47%	2	1.24			
O=C(O)P(=O)(O)O	-16.3%	1.28	9.34	0.68	30.6%	-1.79%	2	1.5			
Nc1nccs1	9.3%	1.44	-9.08	0.95	30.7%	28.6%	2	1.04			
Cc1cc(=O)[nH]c(=S)[nH]1	-32.8%	1.08	-4.23	0.82	69.4%	14.6%	2	1.02			
O=C1OCCN1/N=C/c1ccc([N+](=O)[O-])o1	4.31%	0.66	4.89	1.17	27%	4.62%	2	0.223			
C=CCc1ccc(O)c(OC)c1	-5.5%	1.31	11.4	1.29	81.4%	-8.45%	2	1.76			

SMILES	inhibition [1]	score [2]	rescue above control [3]	cytochrome c release ratio [4]	inhibition of aggregation [5]	glutamate uptake change [6]	inclusion score [7]	aggregation suppression score [8]	period change [9]	survival [10]	fluorescence slope change [11]
NC(=O)c1ncn([C@@H]2O[C@H](CO)[C@@H](O)[C@H]2O)c1O	7.18%	1.36	-8.77	0.91	49%	20.3%	2	0.757	-0.05 h (inactive)		
CCCOc1ccc2nc(NC(=O)OC)[nH]c2c1	0.98%	1.01	0	0.9	22.1%	-36.6%	2	0.918			
N=C(N)N	11.9%	0.82	-2.24	0.89	73.1%	5.8%	2	0.901			
NCCCCCC(=O)O	-5.51%	1.37	1.88	1.36	75.6%	-5.97%	2	1.27	0.065 h (inactive)	2 (inactive)	
CN1CCN(CC(=O)N2c3ccccc3C(=O)Nc3cccnc32)CC1	9.26%	1.57	18.8	1.27	63.5%	-10.6%	2.5	1.19	0.09 h (inactive)	8.33 (inactive)	
NS(=O)(=O)c1cc2c(cc1Cl)NC(C1CC3C=CC1C3)NS2(=O)=O (stereo unspecified)	13%	0.98	1.81	1.07	5.88%	1.35%	2	0.424	0.225 h (inactive)		
O=C1CC2(CCCC2)CC(=O)N1CCCCN1CCN(c2ncccn2)CC1	-0.71%	1.18	1.91	1.06	48.3%	15.2%	2	1.24	-0.08 h (inactive)	4 (inactive)	65.3% (active)
C#CCN(C)Cc1ccccc1	17%	1.16	30.7	1.06	0%	-1.37%	2	1.43	0.06 h (inactive)	31.2 (inactive)	71.9% (active)
CCCN(CCC)C(=O)C(CCC(=O)O)NC(=O)c1ccccc1 (stereo unspecified)	14.9%	1.14	-3.65	1.15	68.3%	11.9%	1	1.2	0.02 h (inactive)	19.6 (inactive)	
CN1Cc2c(N)cccc2C(c2ccccc2)C1 (stereo unspecified)	63.6%	1.13	-9.83	0.88	75%	-14.3%	2	1.65	-0.06 h (inactive)	19.8 (inactive)	80.5% (active)
C=CCc1ccccc1OCC(O)CNC(C)C (stereo unspecified)	3.86%	1.39	6.88	1.44	14.3%	-6.27%	2	1.42	0.15 h (inactive)	7.25 (inactive)	80.3% (active)
Cc1cc(C(C)(C)C)cc(C)c1CC1=NCCN1	23.6%	1.63	-3.36	1.05	63.4%	16.9%	2	1.86	0.03 h (inactive)	6.75 (inactive)	26.6% (inactive)
COc1ccc(CN(CCN(C)C)c2ccccn2)cc1	17.1%	1.86	23.5	0.92	12.7%	0.17%	2	1.48	0.06 h (inactive)	21.9 (inactive)	102% (active)
CN1CCC(=C2c3ccccc3CC(=O)c3sccc32)CC1	9.78%	1.65	1.84	1.14	57.6%	0.39%	2	1.2	-0.04 h (inactive)	5.83 (inactive)	20.2% (inactive)
CCN(CC)CCNC(=O)c1cc(S(C)(=O)=O)ccc1OC	6.97%	1.47	10	5.94	79.2%	-0.98%	2	1.49	0.15 h (inactive)	16.2 (inactive)	144% (active)
CC(=O)OCC1=C(C(=O)O)N2C(=O)[C@@H](NC(=O)Cc3cccs3)[C@H]2SC1	11.1%	1.29	-1.7	0.78	-17.5%	0.12%	2	1.47	0.04 h (inactive)	7.08 (inactive)	2.1% (inactive)
CC(=O)OCC1=C(C(=O)O)N2C(=O)[C@@H](NC(=O)CSc3ccncc3)[C@H]2SC1	-8.64%	1.04	-6.1	1.02	71.9%	-2.14%	2	1.12	0.035 h (inactive)	1.83 (inactive)	13.4% (inactive)
Cc1cc(C(C)(C)C)c(O)c(C)c1CC1=NCCN1	-9.11%	1.29	2.64	0.88	6.98%	-22.6%	2	1.13	-0.09 h (inactive)	18.8 (inactive)	75.3% (active)
CCCOc1ccccc1-c1nc2n[nH]nc2c(=O)[nH]1	-7.12%	0.63	1.11	0.54	18.4%	-4.8%	2	1.1	-0.2 h (inactive)	9.92 (inactive)	11.9% (inactive)
COCCc1ccc(OCC(O)CNC(C)C)cc1 (stereo unspecified)	9.55%	0.98	-6.09	0.97	69.7%	-0.51%	2	0.579	0.045 h (inactive)	15.4 (inactive)	51% (active)
CCn1cc(C(=O)O)c(=O)c2cc(F)c(N3CCNC(C)C3)c(F)c21 (stereo unspecified)	-6.75%	1.15	3.68	1.13	80.3%	-4.22%	2	1.06	-0.015 h (inactive)	17.1 (inactive)	
COc1ccc2[nH]cc(CCNC(C)=O)c2c1	-10%	1.34	0.33	0.49	46.1%	7.67%	2	1.76	-0.21 h (inactive)	15.4 (inactive)	
O=c1c(O)c(-c2ccc(O)c(O)c2)oc2cc(O)cc(O)c12	24.5%	1.53	8.75	1.04	87.3%	12.9%	1	1.03	-0.025 h (inactive)	4.17 (inactive) and 87 (inactive)	
